FPRL1 ligand = ligands of human FPRL1, also counter-screen for FPR ligands | 24,000 compounds, 0.3% hits | P25090 | FPRL1-expressing cells, fluorescent ligand binding inhibition, flow cytometry | inhibition, % (no concentration beside the values) | AID 441;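 also: 0% = buffer alone and 100% = receptor blocker peptide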
Target sequence (P25090 whole entry, looked up): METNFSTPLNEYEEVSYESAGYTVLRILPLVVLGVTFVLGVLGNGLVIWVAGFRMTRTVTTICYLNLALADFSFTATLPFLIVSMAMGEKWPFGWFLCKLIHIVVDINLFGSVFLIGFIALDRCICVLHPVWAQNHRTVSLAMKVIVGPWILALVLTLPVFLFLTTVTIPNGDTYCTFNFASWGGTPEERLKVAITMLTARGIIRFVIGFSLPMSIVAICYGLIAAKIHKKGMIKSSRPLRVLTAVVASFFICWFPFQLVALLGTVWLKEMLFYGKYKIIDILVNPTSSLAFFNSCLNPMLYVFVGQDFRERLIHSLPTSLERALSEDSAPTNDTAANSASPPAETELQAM
VLA-4 antagonist = inhibition of LDV-FITC ligand binding to human VLA-4 integrin; Jurkat cells, LDV-FITC binding with Mn2+, flow cytometry; 100% = Mn2+-driven binding gain fully reversed; inhibition, % at 10 µM (by protocol); 24,000 compounds, 0.2% hits; AID 529;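 active = inhibition above 50%; inconclusive = compound itself fluorescent, judged against control cell fluorescence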;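 also: 0% = Mn2+ stimulated cells lacking compound and 100% = ligand binding without Mn2+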
FPR binder = human FPR ligand, with FPRL1 counter-screen. P21462. 24,000 compounds, 0.74% hits. FPR-expressing cells, fluorescent ligand binding, flow cytometry. inhibition, % (concentration not given with the values);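 also: 0% = buffer wells and 100% = receptor blocker peptide wells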
Autofluor Jurkat = counter-screen for VLA-4 integrin: compound autofluorescence in Jurkat cells; AID 576; flow cytometry; active compounds read high; 1 = vehicle-only cell background; 24,000 compounds, 0.61% hits; fluorescence ratio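 (tested at 10 µM compound in the well)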;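 active = fluorescence ratio above 2.44, which is 1 plus 3 SD of all ratios; inconclusive = signal too bright to measure linearly, ratio around 10 or more; inactive = fluorescence ratio below 2.44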;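 also: green fluorescence of cells measured with 488 nm excitation and 530 nm emission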
VLA-4 allo ag = allosterically activates the human VLA-4 integrin; Jurkat cells, LDV-FITC binding, flow cytometry; AID 528; activation, % at 10 µM (by protocol); 24,000 tested, under 10 active; P13612;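 active = fluorescent ligand binding to cells raised by more than 40% of the manganese-induced maximum; inconclusive = compound's own fluorescence above 85% of the ligand control signal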;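 also: 0% = ligand binding without compound and 100% = manganese-stimulated maximal binding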
Numbers without * were called inactive; ? = inconclusive; · = no result given. Sampled rows, rich in hits. Any-hit rate of the full collection: about 1.4%. Rule as the data show it, unless noted: active = inhibition above about 30%; inconclusive = no clear call, values can overlap the other calls; inactive = below that.

SMILES	FPRL1 ligand	VLA-4 antagonist	FPR binder	Autofluor Jurkat	VLA-4 allo ag
CCOc1ccc(C2C(C(=O)c3ccco3)=C(O)C(=O)N2Cc2cccnc2)cc1 (stereo not given)	5	·	50*	·	·
CC(C(=O)c1ccccc1)n1cnc2ccccc2c1=O (stereo not given)	3	-16	2	0.99	2
O=c1cc(N2CCc3ccccc32)[nH]c(=O)n1Cc1ccc(F)cc1	-9	-22	43*	1	7
C=CCn1c(=O)/c(=C/c2ccc(O)cc2)s/c1=C(/C#N)c1nnc2n1CCCCC2	-11	?	-14	3.7*	?
Cc1ccc(S(=O)(=O)N(CC(=O)NCc2ccco2)Cc2ccccc2F)cc1	8	-9	3	1.1	1
Cc1oc(-c2ccc(Cl)cc2)nc1CN1CCCC(C(=O)N2CCc3ccccc32)C1 (stereo not given)	-3	59*	3	1.1	-10
COc1ccc(N(CC(=O)Nc2cccc(C)c2)S(=O)(=O)c2c(C)n[nH]c2C)cc1	-1	23	2	0.98	-6
CCOCCOC(=O)C1=C(C)N(C)C(=O)NC1c1cc(Cl)c(O)c(OC)c1 (stereo not given)	-1	-14	1	1.2	1
CCOC(=O)N1CCC(NC(=O)c2cc3c(C)nc4ccccc4c3o2)CC1	28	-25	40*	1	-2
CCOC(=O)C1CCN(S(=O)(=O)c2c(C)n[nH]c2C)CC1	-2	2	-9	0.98	5
Cc1cc(NC(=O)CSc2nnc(Cn3c(=O)sc4ccccc43)n2-c2ccccc2C)no1	16	5	36*	1	-2
CC(C)OC(=O)c1nnn(-c2nonc2N)c1CN1CCc2ccccc2C1	-10	?	43*	1.3	?
COc1ccccc1-c1nnc(Nc2nc3c(OC)cccc3s2)o1	4	12	-4	1.1	2
Cn1c(=O)oc2cc(S(=O)(=O)N3CCC(C(=O)NCC4COc5ccccc5O4)CC3)ccc21 (stereo not given)	20	-20	31*	1	3
Cc1n[nH]c(C)c1S(=O)(=O)N1CCCC(C(=O)NCc2cccs2)C1 (stereo not given)	-1	-40	2	0.8	21
CCCCc1cc(=O)oc2c(CN3CCCC3)c(O)c(Cl)cc12	-2	-18	0	1	4
Cc1ccc(Nc2nc(C3CC3)cs2)cc1	8	?	34*	1.4	?
Cc1cccc2sc(NC(=O)C3CCCN(S(=O)(=O)c4cccc5nonc45)C3)nc12 (stereo not given)	7	?	-13	2.6*	?
CCOc1cc2[nH]c(=O)n(CC3CCC(C(=O)NCCC(C)C)CC3)c(=O)c2cc1OCC (stereo not given)	-4	60*	0	1.1	-26
CCCOc1ccc(C2C(C(=O)c3ccco3)=C(O)C(=O)N2CCCn2ccnc2)cc1 (stereo not given)	-5	·	55*	·	·
N#CC1=C(N)SC(N)=C(C#N)C1CCc1ccccc1	-8	?	-7	2.9*	?
CCOC(=O)Nc1ccc(OC)cc1S(=O)(=O)N1CCCCC1	51*	-6	63*	1.1	-4
COc1ccc(C(=O)Nc2nncs2)cc1S(=O)(=O)N1CC(c2ccccc2)CC1=O (stereo not given)	0	-9	2	0.98	6
CCOc1cc2[nH]c(=O)n(CC3CCC(C(=O)NC(C)CC)CC3)c(=O)c2cc1OCC (stereo not given)	-7	63*	6	1	-9
CC(=O)SCC(=O)N=c1sc2cc(F)ccc2n1C	34*	-15	56*	0.99	8
SMILES	FPRL1 ligand	VLA-4 antagonist	FPR binder	Autofluor Jurkat	VLA-4 allo ag
CCc1cccc(NC(=O)CN(c2ccc(OC)cc2)S(=O)(=O)c2c(C)n[nH]c2C)c1	1	62*	-2	0.91	-7
COCCn1c(=NC(=O)CSCC(=O)Nc2cc(C)on2)sc2cc(C(=O)OC)ccc21	-1	1	-2	1.1	-4
Cc1sc2nc3c(C(=O)N4CCN(c5ncccn5)CC4)cccn3c(=O)c2c1C	17	17	13	1.1	-2
CCc1ccc(NC(=O)N(CCCN2CCOCC2)C(C)c2cc3cccc(OC)c3o2)cc1 (stereo not given)	-3	9	-1	1.1	-7
Cc1ccc(C)c(-n2c(CNC(=O)c3ccco3)nnc2SCC(=O)Nc2nnc(C)s2)c1	-2	-11	1	1.1	4
CCOC(=O)C1CCN(C(=O)c2sc3nc(-c4ccc(F)cc4)cn3c2C)CC1	10	14	1	1.2	-1

Source: PubChem BioAssay (NMMLSC)
